NS1 function inh: influenza NS1 inhibition | Potency, µM (top dose mostly 46.1 µM), inactives show at the highest dose activity, positive = more growth | 270,000 compounds, 0.4% hits | AID 2326; calls by dose curve; also: actives are rising curves; nearly all actives have a fitted effect of over 50% in size
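OD600 was taken as the measure of yeast growth restored by compound in an NS1-expressing S. cerevisiae strain. Cells had been washed out of glucose medium and diluted 1:100 into galactose -URA medium, pH 6.0.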
LmPK inh: blocks Leishmania mexicana pyruvate kinase activity | Potency, µM (highest dose often 57.5 µM), for inactives: top-dose activity change, negative = inhibition, actives largely listed as inhibitors | 290,000 compounds, 0.37% hits | purified LmPK, Kinase-Glo ATP luminescence, 1 h | Q27686 | AID 1721; also: % is scaled to controls: 0 for no effect and ±100 for the full control effect
Target sequence (Q27686 whole entry, looked up): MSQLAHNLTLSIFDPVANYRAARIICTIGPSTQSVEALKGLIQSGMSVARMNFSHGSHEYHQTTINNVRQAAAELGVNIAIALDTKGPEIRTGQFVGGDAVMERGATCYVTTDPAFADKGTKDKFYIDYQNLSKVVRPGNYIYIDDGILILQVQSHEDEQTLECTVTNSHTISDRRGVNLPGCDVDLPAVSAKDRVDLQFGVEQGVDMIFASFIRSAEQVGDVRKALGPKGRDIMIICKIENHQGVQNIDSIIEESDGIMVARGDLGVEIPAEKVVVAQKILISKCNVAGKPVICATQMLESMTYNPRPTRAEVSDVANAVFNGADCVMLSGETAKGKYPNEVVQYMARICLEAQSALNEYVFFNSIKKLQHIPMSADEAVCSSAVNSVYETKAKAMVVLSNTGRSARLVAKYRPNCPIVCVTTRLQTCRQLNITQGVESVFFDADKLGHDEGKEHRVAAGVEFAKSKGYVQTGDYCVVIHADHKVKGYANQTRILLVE
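ATP generated from ADP (0.1 mM) and PEP (0.5 mM) by 0.1 nM LmPK over 1 h at room temperature (pH 7.2 imidazole buffer) was detected by coupled luciferase luminescence. Values were normalized to uninhibited and no-enzyme wells.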
Sm TGR inh: blocks Schistosoma mansoni thioredoxin glutathione reductase; 360,000 compounds, 3% hits; Potency, µM (doses to about 114 µM), without a hit: top-dose activity change, negative = inhibition, most hits filed as inhibitors; purified TGR, DTNB reduction, TNB absorbance 405 nm; Q962Y6; also: % is scaled to controls: 0 for no effect and ±100 for the full control effect; nearly all actives have a fitted effect of over 60% in size
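First, TGR (20 nM dispensed) and NADPH were mixed with compound. Second, a 15 min room-temperature incubation followed. Third, further NADPH and then DTNB were added to start the reaction. Finally, TNB absorbance was monitored kinetically.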
RE007 growth inh: less growth of the S. pombe RE007 Vpr strain; S. pombe RE007 Vpr strain, BacTiter-Glo ATP luminescence, 24 h; Potency, µM (doses to about 92.2 µM), for inactives: at the highest dose activity change, negative = less growth, most hits filed as inhibitors; 360,000 compounds, 0.21% hits; AID 651644; active = well fitted falling curve with a large enough effect; inconclusive = small, poorly fitted or top-dose-only effect; inactive = no such curve, though single readings can be large or run the other way; also: % is scaled to controls: 0 for no effect and ±100 for the full control effect; nearly all actives have a fitted effect of over 50% in size
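Fission yeast RE007 carrying one integrated HIV-1 vpr copy, seeded at OD 0.01 in PMG+AL medium with 23 nL pinned compound. Grown 24 h at 30 degrees; viability read by BacTiter-Glo luminescence after 5 min.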
Giardia FBPA inh-1: inhibitors of Giardia lamblia fructose-1,6-bisphosphate aldolase | Potency, µM (doses to about 59.6 µM), without a hit: at the top dose activity, negative = inhibition, hits mostly inhibitors | 290,000 compounds, 0.71% hits | A8B2U2 | AID 2451 | purified Giardia FBPA; also: % is scaled to controls: 0 for no effect and ±100 for the full control effect; nearly all actives have a fitted effect of over 55% in size
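40 nM FBPA preincubated 10 min at RT with compound (up to 57.5 uM final), then substrate plus GAPDH/TPI/NAD/arsenate coupling and diaphorase/resazurin added. Fluorescence read after 20 min at RT, 525/598 nm.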
TbPYK inhibitor: inhibitors of Trypanosoma brucei pyruvate kinase | 410,000 compounds, 0.12% hits | Potency, µM (series often up to 76.8 µM), for the others: at the highest dose activity, negative = inhibition, hits mostly inhibitors | Q57TT1 | AID 624173 | TbPYK enzyme, Kinase-Glo Plus ATP luminescence, 45 min; also: % is scaled to controls: 0 for no effect and ±100 for the full control effect; nearly all actives have a fitted effect of over 50% in size
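Quantitative HTS: titrated library compounds versus trypanosomal pyruvate kinase in TEA buffer (pH 7.2) containing KCl, MgCl2, BSA and Tween-20. Reactions were initiated with ADP, 130 uM final. Kinase-Glo Plus luminescence was read after 45 min at RT.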
Giardia growth: Giardia lamblia growth inhibition; shares compounds with Giardia FBPA inh-1; Giardia lamblia trophozoite growth inhibition; Potency, µM (highest dose often 57.5 µM), inactives show at the top dose activity change, negative = inhibition, actives largely listed as inhibitors; 1,500 compounds, 5% hits; AID 2785;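 also: trophozoites exposed to compound for 48 h at 37 °C; % is scaled to controls: 0 for no effect and ±100 for the full control effect; nearly all actives have a fitted effect of over 70% in size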
Mammal cell tox: toxic to mammalian cells in Giardia aldolase counter-screen; shares compounds with Giardia FBPA inh-1; mammalian cell viability counter-screen, qHTS; Potency, µM (series often up to 57.5 µM), without a hit: at the top dose viability change, negative = toxicity, most hits filed as inhibitors; 1,500 compounds, 4% hits; AID 2786;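 also: Chinese hamster ovary cells used as mammalian cytotoxicity surrogate; viability measured as cellular ATP by luminescence; compound exposure lasted 48 h before reading; % is scaled to controls: 0 for no effect and ±100 for the full control effect; nearly all actives have a fitted effect of over 60% in size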
Giardia FBPA inh-2: confirmation of Giardia fructose-bisphosphate aldolase inhibitors. Potency, µM (titrated, usually from 57.5 µM), for the others: at the highest dose activity change, negative = inhibition, actives largely listed as inhibitors. purified Giardia aldolase enzyme activity, qHTS. shares compounds with Giardia FBPA inh-1. 1,500 compounds, 5% hits. AID 2787; also: % is scaled to controls: 0 for no effect and ±100 for the full control effect; nearly all actives have a fitted effect of over 45% in size
Rabbit FBPA inh: selectivity test for Giardia aldolase inhibitors: rabbit aldolase; Potency, µM (top dose mostly 57.5 µM), for inactives: at the top dose activity, negative = inhibition, actives largely listed as inhibitors; 1,500 compounds, 4% hits; shares compounds with Giardia FBPA inh-1; Rabbit muscle FBPA enzyme inhibition, selectivity counter-screen; also: % is scaled to controls: 0 for no effect and ±100 for the full control effect; nearly all actives have a fitted effect of over 60% in size
GAPDH counter: GAPDH inhibition flagged for Giardia aldolase hits. Potency, µM (top dose mostly 57.5 µM), inactives show at the highest dose activity change, negative = inhibition, hits mostly inhibitors. AID 2795. 1,500 compounds, 6% hits. shares compounds with Giardia FBPA inh-1. GAPDH coupling enzyme counterscreen, biochemical, qHTS; also: % is scaled to controls: 0 for no effect and ±100 for the full control effect; nearly all actives have a fitted effect of over 55% in size
Numbers without * were called inactive; [ ] = remark or other dose. Sampled rows, rich in hits. Any-hit rate of the full collection: about 3.5%. Unless noted, calls follow the shape of the dose curve; as a rule, active = well fitted curve in the direction sought with a large enough effect; inconclusive = small, poorly fitted or top-dose-only effect, or another doubt; inactive = no such curve, though single readings can be large; an effect the other way counts as inactive or inconclusive. Potency is read from the fitted curve at half-maximal effect.

`S=C(Nc1nc2c(s1)CCCC2)NC1CC1` gave NS1 function inh 4%, LmPK inh 3%, Sm TGR inh 2.5µM*, RE007 growth inh -10%, Giardia FBPA inh-1 14µM*, TbPYK inhibitor -11%, Giardia growth -13%, Mammal cell tox 3%, Giardia FBPA inh-2 3%, Rabbit FBPA inh 2% and GAPDH counter 2%.
`O=C(CCCn1c(=S)[nH]c2ccsc2c1=O)NCc1ccco1` gave NS1 function inh -2%, LmPK inh -16%, Sm TGR inh -17%, RE007 growth inh 10%, Giardia FBPA inh-1 16µM*, TbPYK inhibitor -26%, Giardia growth -3%, Mammal cell tox -3%, Giardia FBPA inh-2 -1%, Rabbit FBPA inh 2% and GAPDH counter 12%.
Screening COc1cc(CCN)c(OC)cc1Br returned TbPYK inhibitor 4%[157 µM].
`COc1cc(C2C3=C(CCCC3=O)Nc3[nH]n(-c4ccccc4)c(=O)c32)ccc1O` (stereo not drawn) gave NS1 function inh 10%, LmPK inh -1%, Sm TGR inh inconclusive, RE007 growth inh 3%, Giardia FBPA inh-1 inconclusive and TbPYK inhibitor -11%.
For O=C(C1CC(=O)N(c2ccc(F)cc2)C1)N1CCC(c2nc3ccccc3[nH]2)CC1 (stereo not drawn) the results were Sm TGR inh -4%, RE007 growth inh 3% and TbPYK inhibitor 1%.
`Cc1cc(C)nc(SCC(=O)c2ccc(O)c(O)c2)n1` gave NS1 function inh inconclusive, LmPK inh 7%, Sm TGR inh -20%, RE007 growth inh -1%, Giardia FBPA inh-1 11µM*, TbPYK inhibitor -6%, Giardia growth -25%, Mammal cell tox 9%, Giardia FBPA inh-2 -21%, Rabbit FBPA inh -16% and GAPDH counter -12%.
Screening O=C(O)c1cccnc1C(=O)O returned NS1 function inh -1%, Sm TGR inh 1%, RE007 growth inh 7%, Giardia FBPA inh-1 0.63µM*, TbPYK inhibitor -3%, Giardia growth 9%[38.3 µM], Mammal cell tox -3%, Giardia FBPA inh-2 -6%, Rabbit FBPA inh -6% and GAPDH counter -5%.
c1ccc(-c2nc(-c3ccncc3)n[nH]2)nc1 was read as NS1 function inh -3%, LmPK inh inconclusive, Sm TGR inh 0%, RE007 growth inh -24%, Giardia FBPA inh-1 3.5µM*, TbPYK inhibitor -7%, Giardia growth -20%[38.3 µM], Mammal cell tox -13%, Giardia FBPA inh-2 -20%, Rabbit FBPA inh -9% and GAPDH counter -10%.

Screening data as filed in PubChem BioAssay.
